# Measured values as given in PubChem BioAssay (Tox21).
# Unmarked numbers belong to inactive results. Results filed as inconclusive are left out. Where a call stands in place of a potency, no number is given. Calls of active or inactive are those of the source. Unless noted, calls follow the shape of the dose curve; as a rule, active = well fitted curve in the direction sought with a large enough effect in the repeat runs; inconclusive = weak or mixed curves; inactive = no such curve, though single readings can be large; an effect the other way counts as inactive or inconclusive.
# What was measured:
# [1] = qHTS assay to identify small molecule agonists of the estrogen receptor alpha (ER-alpha) signaling pathway in the presence of an antagonist - cell viability counter screen (AID 1259386); also: series mostly up to about 92 µM; nearly all actives have a fitted effect of over 30% in size
# How it was run: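 Compounds tested at 15 concentrations for 22 h at 37C alongside 10.0nM (final) ICI-182,780 antagonist, in VM7Luc4E2 cells grown in phenol red-free, charcoal-stripped medium. Viability read by CellTiter-Fluor fluorescence after 1 h reagent incubation.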
# [2] = target: Progesterone receptor (Homo sapiens) (UniProt P06401); assay: qHTS assay to identify small molecule agonists of the progesterone receptor (PR) signaling pathway (AID 1346784; calls by dose curve; also: nearly all actives have a fitted effect of over 30% in size)
# Progesterone receptor (Homo sapiens), sequence (P06401 whole entry, looked up): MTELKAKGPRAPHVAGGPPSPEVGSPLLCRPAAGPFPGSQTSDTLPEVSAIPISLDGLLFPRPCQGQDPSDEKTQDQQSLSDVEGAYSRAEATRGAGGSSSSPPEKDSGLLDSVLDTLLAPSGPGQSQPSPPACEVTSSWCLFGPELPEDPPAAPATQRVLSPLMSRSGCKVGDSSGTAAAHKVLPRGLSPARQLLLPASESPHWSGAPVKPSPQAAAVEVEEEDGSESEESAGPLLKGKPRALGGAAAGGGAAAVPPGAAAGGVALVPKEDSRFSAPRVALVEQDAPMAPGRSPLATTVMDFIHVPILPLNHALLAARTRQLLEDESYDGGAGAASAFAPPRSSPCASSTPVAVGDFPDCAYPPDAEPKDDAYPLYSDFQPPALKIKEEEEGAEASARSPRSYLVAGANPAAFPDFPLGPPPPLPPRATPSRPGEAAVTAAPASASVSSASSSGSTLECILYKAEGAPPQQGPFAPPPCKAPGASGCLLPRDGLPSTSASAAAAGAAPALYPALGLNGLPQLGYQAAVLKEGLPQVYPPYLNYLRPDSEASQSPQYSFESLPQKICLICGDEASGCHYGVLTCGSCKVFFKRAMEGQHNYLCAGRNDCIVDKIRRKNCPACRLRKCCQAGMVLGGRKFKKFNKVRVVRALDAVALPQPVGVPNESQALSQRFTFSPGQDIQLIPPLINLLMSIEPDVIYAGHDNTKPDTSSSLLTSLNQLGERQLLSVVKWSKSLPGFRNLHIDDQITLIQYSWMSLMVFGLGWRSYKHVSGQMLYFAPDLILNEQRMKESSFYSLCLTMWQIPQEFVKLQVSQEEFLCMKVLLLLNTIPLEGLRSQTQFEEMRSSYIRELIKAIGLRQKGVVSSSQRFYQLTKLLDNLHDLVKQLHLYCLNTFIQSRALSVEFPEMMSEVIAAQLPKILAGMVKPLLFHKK
# How it was run: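 HEK 293T PR-UAS-bla reporter cells, 2% charcoal-stripped FBS; 6 hr settle at 37C/5% CO2, compound (DMSO) 16 hr, LiveBLAzer B/G FRET substrate 2 hr RT, fluorescence intensity read.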
# [3] = target: Progesterone receptor (Homo sapiens) (UniProt P06401); assay: qHTS assay to identify small molecule antagonists of the progesterone receptor (PR) signaling pathway (AID 1346795; active = well fitted inhibition curve with a large enough effect in the signal ratio in the repeat runs, not every such curve was filed as active; the % refers to the signal ratio)
# How it was run: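 Beta-lactamase reporter, HEK293T PR-UAS-bla line; 2% charcoal-stripped FBS; 6 hr pre-incubation, 37C/5% CO2. Compound + R5020 1 nM final, 16 hr. LiveBLAzer B/G FRET substrate, 2 hr RT; fluorescence intensity read.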
# [4] = qHTS assay to identify small molecule antagonists of the progesterone receptor (PR) signaling pathway - cell viability counter screen (AID 1346798); also: series mostly up to about 92 µM; nearly all actives have a fitted effect of over 50% in size
# How it was run: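 Luminescence readout (CellTiter-Glo, 30 min, RT) of viability in PR-UAS-bla HEK293T cells exposed to compound and R5020 agonist for 16 hr at 37C, 5% CO2; run in the same wells as the beta-lactamase reporter read.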
# [5] = qHTS assay to identify small molecule agonists of the progesterone receptor (PR) signaling pathway - cell viability counter screen (AID 1346799; calls by dose curve; also: nearly all actives have a fitted effect of over 45% in size)
# How it was run: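 HEK293T PR-UAS-bla, 3,000 cells/well, 2% charcoal-stripped FBS; 6 h settle, compound 16 h at 37C/5% CO2; LiveBLAzer 2 h RT, then CellTiter-Glo 30 min RT, luminescence read.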
# [6] = qHTS assay to identify small molecule agonists of the TGF-beta/Smad signaling pathway - cell viability counter screen (AID 1346829); also: top concentration of the series differs between compounds; nearly all actives have a fitted effect of over 45% in size
# How it was run: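 Tox21 qHTS format: SBE-bla HEK 293T cells treated with DMSO-dissolved compounds for 5 hr; CellTiter-Glo luminescence after 30 min at room temperature.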
# [7] = qHTS assay to identify small molecule agonists of the TGF-beta/Smad signaling pathway (AID 1346859; active = well fitted activation curve with a large enough effect in the signal ratio in the repeat runs, not every such curve was filed as active; the % refers to the signal ratio; also: series mostly up to about 77 µM)
# How it was run: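 Read-out: fluorescence at 460 and 530 nm (405 nm excitation) after a 2 hr room-temperature incubation with beta-lactamase FRET substrate. SBE-bla HEK 293T cells had been treated with test compounds for 5 hr at 37 C.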
# [8] = target: Thyrotropin-releasing hormone receptor (Homo sapiens) (UniProt P34981); assay: qHTS assay to identify small molecule antagonists of the thyrotropin-releasing hormone receptor (TRHR) signaling pathway (AID 1346877; active = well fitted inhibition curve with a large enough effect in the repeat runs, not every such curve was filed as active; also: series mostly up to about 51 µM)
# Thyrotropin-releasing hormone receptor (Homo sapiens), sequence (P34981 whole entry, looked up): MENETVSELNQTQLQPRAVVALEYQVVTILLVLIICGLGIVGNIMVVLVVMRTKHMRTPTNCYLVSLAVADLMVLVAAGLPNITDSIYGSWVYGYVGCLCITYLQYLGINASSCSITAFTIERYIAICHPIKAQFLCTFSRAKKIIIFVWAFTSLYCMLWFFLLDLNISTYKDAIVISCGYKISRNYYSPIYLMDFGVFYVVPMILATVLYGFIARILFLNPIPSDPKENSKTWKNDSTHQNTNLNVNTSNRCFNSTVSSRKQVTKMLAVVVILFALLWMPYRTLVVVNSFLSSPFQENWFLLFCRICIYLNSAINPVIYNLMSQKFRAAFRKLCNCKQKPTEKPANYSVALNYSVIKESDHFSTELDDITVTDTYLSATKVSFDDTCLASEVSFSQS
# How it was run: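 Antagonist mode: after a 5 min room-temperature compound exposure, cells were stimulated with 1 nM (final) TRH. Dye-loaded TRHR-HEK293 cells were used, and calcium-dependent fluorescence was followed for 3 min, with 15-point titrations run in triplicate.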
# [9] = target: Thyrotropin-releasing hormone receptor (Homo sapiens) (UniProt P34981); assay: qHTS assay to identify small molecule agonists of the thyrotropin-releasing hormone receptor (TRHR) signaling pathway (AID 1346891; calls by dose curve;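 also: HEK293 cells expressing TRHR with calcium dye readout; series mostly up to about 58 µM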)
# How it was run: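 HEK293/TRHR cells, 1500 per well, 18 h 37 °C; Ca dye 2 h 37 °C; pin-tool compound addition (agonist mode); kinetic fluorescence 3 min, 1 s reads; 15 concentrations, triplicate.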
# [10] = Human pregnane X receptor (PXR) small molecule agonists, qHTS cell viability counter screen (AID 1346977); also: nearly all actives have a fitted effect of over 50% in size
# How it was run: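 Fluorescence read-out (CellTiter-Fluor) of viability in PXR-Luc HepG2 cells, multiplexed with the luciferase agonist read. Compounds in DMSO added after 5hr plating; 24hr total exposure at 37C, 5% CO2.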
# [11] = Caspase-3/7 induction in HepG2 cells by small molecules, qHTS assay (AID 1346978); also: nearly all actives have a fitted effect of over 15% in size
# How it was run: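 Wild-type HepG2 cells, 2,000/well, settled 5 hr at 37 C and 5% CO2, then compound-treated for 17 hr; caspase-3/7 activity read by luminescent Caspase-Glo 3/7 after 30 min at room temperature.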
# [12] = Caspase-3/7 induction in CHO-K1 cells by small molecules, qHTS assay (AID 1346980); also: nearly all actives have a fitted effect of over 15% in size
# How it was run: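 Wild-type CHO-K1 cells exposed to compounds for 17hr at 37 C, 5% CO2. Caspase-3/7 activity then measured by Caspase-Glo 3/7 luminescence after 30min at room temperature.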
# [13] = Caspase-3/7 induction in HepG2 cells by small molecules, qHTS cell viability counter screen (AID 1346981); also: series mostly up to about 92 µM; nearly all actives have a fitted effect of over 30% in size
# How it was run: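 CellTiter-Fluor fluorescence measured viability in the same wells used for Caspase-Glo 3/7. HepG2 (wild type) at 2,000 cells/well were pre-incubated 5 hr, dosed, and given reagent at 16 hr, with 1 hr further at 37C.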
# [14] = target: Nuclear receptor subfamily 1 group I member 2 (Homo sapiens) (UniProt O75469); assay: Human pregnane X receptor (PXR) small molecule agonists, qHTS assay (AID 1346982); also: nearly all actives have a fitted effect of over 35% in size; also: potency is read from the fitted curve at half-maximal effect
# Nuclear receptor subfamily 1 group I member 2 (Homo sapiens), sequence (O75469 whole entry, looked up): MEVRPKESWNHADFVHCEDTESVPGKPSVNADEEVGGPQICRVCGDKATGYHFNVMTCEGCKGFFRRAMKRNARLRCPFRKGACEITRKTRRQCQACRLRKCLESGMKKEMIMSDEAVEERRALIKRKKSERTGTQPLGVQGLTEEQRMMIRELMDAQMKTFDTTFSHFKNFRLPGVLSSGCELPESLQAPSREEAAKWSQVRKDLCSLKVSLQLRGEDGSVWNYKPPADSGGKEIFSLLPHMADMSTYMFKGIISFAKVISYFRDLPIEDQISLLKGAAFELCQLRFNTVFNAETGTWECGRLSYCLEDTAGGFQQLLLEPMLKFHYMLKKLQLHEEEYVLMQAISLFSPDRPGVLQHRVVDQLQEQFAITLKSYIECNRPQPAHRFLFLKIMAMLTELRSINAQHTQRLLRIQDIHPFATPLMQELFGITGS
# How it was run: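 Agonist mode: luminescence from ONE-Glo after 24 h compound exposure at 37C in HepG2 cells carrying hPXR-responsive CYP3A4 luciferase, plated in charcoal-stripped serum medium 5 h beforehand.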
# [15] = qHTS assay to identify small molecule antagonists of the TGF-beta/Smad signaling pathway - cell viability counter screen (AID 1346824); also: nearly all actives have a fitted effect of over 50% in size
# How it was run: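 SBE-bla HEK 293T cells, incubated overnight, then compound plus 0.25 ng/mL TGF-beta1 (stock added) for 5 hr at 37 C. Viability was read in the same wells by CellTiter-Glo luminescence after 30 min at room temperature.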
# [16] = target: Acetylcholinesterase (Homo sapiens) (UniProt P22303); assay: Acetylcholinesterase (AChE) small molecule antagonists: colormetric cell-based qHTS assay (AID 1347395; calls by dose curve; also: nearly all actives have a fitted effect of over 30% in size; also: potency is read from the fitted curve at half-maximal effect)
# Acetylcholinesterase (Homo sapiens), sequence (P22303 whole entry, looked up): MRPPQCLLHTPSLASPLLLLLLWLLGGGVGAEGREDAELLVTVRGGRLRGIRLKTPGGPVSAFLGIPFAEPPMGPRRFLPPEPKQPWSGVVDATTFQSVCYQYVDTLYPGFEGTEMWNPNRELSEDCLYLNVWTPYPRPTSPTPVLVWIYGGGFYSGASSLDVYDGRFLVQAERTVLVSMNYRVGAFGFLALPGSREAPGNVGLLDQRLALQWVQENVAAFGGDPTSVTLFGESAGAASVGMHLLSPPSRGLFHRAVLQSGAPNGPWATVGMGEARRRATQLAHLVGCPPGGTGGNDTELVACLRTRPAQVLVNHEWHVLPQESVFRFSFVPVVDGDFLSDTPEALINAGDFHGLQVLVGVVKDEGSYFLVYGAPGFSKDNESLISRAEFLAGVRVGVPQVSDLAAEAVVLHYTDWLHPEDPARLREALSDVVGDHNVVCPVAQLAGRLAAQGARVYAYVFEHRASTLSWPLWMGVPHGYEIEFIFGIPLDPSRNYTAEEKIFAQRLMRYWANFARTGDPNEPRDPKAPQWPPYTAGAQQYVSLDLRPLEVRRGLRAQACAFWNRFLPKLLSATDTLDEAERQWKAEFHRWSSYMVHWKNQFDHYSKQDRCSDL
# How it was run: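 SH-SY5Y cells; cpd 30 min 37 C; + DTNB/acetylthiocholine, 90 min 37 C; colorimetric thiocholine read; qHTS.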
# [17] = Caspase-3/7 induction in CHO-K1 cells by small molecules, qHTS cell viability counter screen (AID 1346979); also: nearly all actives have a fitted effect of over 35% in size
# How it was run: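 CHO-K1 wt, 1,500 cells/well; 5hr pre-incubation 37C/5% CO2; compound pin transfer (DMSO); 16hr exposure; CellTiter-Fluor added, 1hr, fluorescence read.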
# [18] = target: Nuclear receptor subfamily 1 group I member 2 (Rattus norvegicus) (UniProt Q9R1A7); assay: Rat pregnane X receptor (rPXR) activation by small molecules, qHTS assay (AID 1346983); conditions: rPXR luciferase reporter cells, One-Glo luminescence, 24 h; max activation: hits give high values; also: nearly all actives have a fitted effect of over 20% in size
# Nuclear receptor subfamily 1 group I member 2 (Rattus norvegicus), sequence (Q9R1A7 whole entry, looked up): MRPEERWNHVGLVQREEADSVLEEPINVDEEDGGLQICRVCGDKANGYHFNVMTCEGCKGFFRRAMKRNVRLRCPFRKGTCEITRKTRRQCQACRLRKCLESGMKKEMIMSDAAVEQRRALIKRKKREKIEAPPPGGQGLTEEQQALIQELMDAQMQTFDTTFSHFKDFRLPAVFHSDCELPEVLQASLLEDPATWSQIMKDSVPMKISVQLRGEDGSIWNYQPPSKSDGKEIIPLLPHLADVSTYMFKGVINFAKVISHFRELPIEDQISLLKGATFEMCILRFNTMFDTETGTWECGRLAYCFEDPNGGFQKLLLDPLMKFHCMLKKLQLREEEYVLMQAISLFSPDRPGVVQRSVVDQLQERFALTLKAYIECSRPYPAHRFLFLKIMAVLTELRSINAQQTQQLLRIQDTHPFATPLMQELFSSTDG
# How it was run: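 Cell-based rPXR activation assay: rPXR cells, 2,000 per well, rested 5hr at 37 C, then exposed to compounds in DMSO for 24 hr at 37 C. Luciferase activity read by One-Glo luminescence after 30 min at room temperature.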
# [19] = target: Nuclear receptor subfamily 1 group I member 2 (Homo sapiens) (UniProt O75469); assay: Human pregnane X receptor (PXR) activation by small molecules, qHTS assay (AID 1346985); also: potency is read from the fitted curve at half-maximal effect; nearly all actives have a fitted effect of over 40% in size
# How it was run: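 DPX-2 cells (HepG2 co-transfected with a PXR response element and a CYP3A4-promoter luciferase construct) were seeded at 2,000 per well, rested 5 hr at 37C, then exposed to DMSO-dissolved compounds for 24 hr. Activation was read as luciferase luminescence.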
smiles,measurement,setting,value
COC(=O)c1ccccc1S(=O)(=O)NC(=O)Nc1nc(C)cc(C)n1,Potency,[1],inactive
same,Potency,[2],inactive
same,Potency,[3],inactive
same,Potency,[4],inactive
same,Potency,[5],inactive
same,outcome,[6],inactive
same,outcome,[7],inactive
same,outcome,[8],inactive
same,outcome,[9],inactive
same,Potency,[10],inactive
same,Potency,[11],inactive
same,Potency,[12],inactive
same,Potency,[13],inactive
same,Potency,[14],inactive
CC(N)=S,Potency,[1],inactive
same,Potency,[2],inactive
same,Potency,[3],inactive
same,Potency,[4],inactive
same,Potency,[15],inactive
same,outcome,[6],inactive
same,outcome,[7],inactive
same,outcome,[8],inactive
same,outcome,[9],inactive
same,Potency,[10],inactive
same,Potency,[11],inactive
same,Potency,[12],inactive
same,Potency,[13],inactive
same,Potency,[14],inactive
same,Potency,[16],inactive
CC(C)[N+](=O)[O-],Potency,[1],inactive
same,Potency,[2],inactive
same,Potency,[3],inactive
same,Potency,[4],inactive
same,Potency,[15],inactive
same,outcome,[6],inactive
same,outcome,[7],inactive
same,outcome,[9],inactive
same,Potency,[10],inactive
same,Potency,[11],inactive
same,Potency,[17],inactive
same,Potency,[12],inactive
same,Potency,[13],inactive
same,Potency,[14],inactive
same,Potency,[16],inactive
CC(C)(C)OC(=O)c1ncn2c1[C@@H]1CCCN1C(=O)c1c(Br)cccc1-2,Potency,[1],inactive
same,Potency,[2],inactive
same,Potency,[3],inactive
same,Potency,[4],inactive
same,Potency,[5],inactive
same,Potency,[15],inactive
same,outcome,[6],inactive
same,outcome,[8],inactive
same,outcome,[9],inactive
same,Potency,[10],inactive
same,Potency,[11],inactive
same,Potency,[12],inactive
same,Potency,[13],inactive
same,Potency,[14],13.3 µM (active)
same,max activation,[18],-1.76%
same,Potency,[19],15.8 µM (active)
same,Potency,[16],inactive
CN1CCC(N(Cc2ccccc2)c2ccccc2)CC1,Potency,[1],inactive
same,Potency,[2],inactive
same,Potency,[3],inactive
same,Potency,[4],inactive
same,Potency,[5],inactive
same,Potency,[15],inactive
same,outcome,[6],inactive
same,outcome,[7],inactive
same,Potency,[11],inactive
same,Potency,[12],inactive
same,Potency,[13],inactive
same,Potency,[14],inactive
same,Potency,[16],inactive
CNC(=O)Oc1ccc(N(C)C)c(C)c1,Potency,[1],inactive
same,Potency,[2],inactive
same,Potency,[3],inactive
same,Potency,[4],inactive
same,Potency,[15],inactive
same,outcome,[6],inactive
same,outcome,[7],inactive
same,outcome,[9],inactive
same,Potency,[10],inactive
same,Potency,[11],inactive
same,Potency,[17],inactive
same,Potency,[12],inactive
same,Potency,[13],inactive
same,Potency,[16],5.64 µM (active)
CC1=C(C(=O)O)N2C(=O)[C@@H](N)[C@H]2SC1,"activity change, negative = cytotoxicity",[1],2.04% [at 19 µM]
same,activation,[2],-0.285% [at 19 µM]
same,"activity change, negative = inhibition",[3],1.39% [at 18.9 µM]
same,"activity change, negative = cytotoxicity",[4],11.2% [at 18.9 µM]
same,"viability change, negative = cytotoxic",[15],0.38% [at 15.8 µM]
same,"activity change, negative = cytotoxicity",[6],8.87% [at 15.8 µM]
same,activation,[7],3.18% [at 15.8 µM]
same,"activity, negative = inhibition",[8],-1.01% [at 10.5 µM]
same,activation,[9],-0.183% [at 11.8 µM]
same,"activity change, negative = cytotoxicity",[10],20.6% [at 19 µM]
same,caspase activation,[11],-0.113% [at 19 µM]
same,"activity change, negative = cytotoxicity",[17],7.27% [at 19 µM]
same,caspase-3/7 activation,[12],0.154% [at 19 µM]
same,"activity change, negative = cytotoxicity",[13],0.509% [at 19 µM]
same,activation,[14],-3.97% [at 19 µM]
same,"activity, negative = inhibition",[16],0.304% [at 23.6 µM]
COC(=O)COc1ccc(Cl)cc1Cl,Potency,[1],inactive
same,Potency,[2],inactive
same,Potency,[3],inactive
same,Potency,[4],inactive
same,Potency,[5],inactive
same,Potency,[15],inactive
same,outcome,[6],inactive
same,outcome,[8],inactive
same,outcome,[9],inactive
same,Potency,[10],inactive
same,Potency,[11],inactive
same,Potency,[12],inactive
same,Potency,[13],inactive
same,Potency,[14],inactive
same,Potency,[16],inactive
CCCCCCI,Potency,[1],inactive
same,Potency,[2],inactive
same,Potency,[3],inactive
same,Potency,[4],inactive
same,Potency,[15],inactive
same,outcome,[6],inactive
same,outcome,[7],inactive
same,Potency,[10],inactive
same,Potency,[11],inactive
same,Potency,[17],inactive
same,Potency,[12],inactive
same,Potency,[13],inactive
same,Potency,[14],inactive
same,Potency,[16],inactive
